The values that follow come from PMC5540273 (PLoS ONE, 2017).

Molecules are shown by their SMILES.

Some test systems named below: PDPK1; PFTAIRE2; PHKG1; PHKG2; PIK3C2B; PIK3C2G; PIK3CA; PIK3CB; PIK3CD; PIK3CG; PIKFYVE; PIM1; PIM2; PIM3; PIP5K1A; PIP5K1C; PIP5K2B.
What all share (conditions): concentration: 1 μM, replicates: in singlicate; n = 1
In a further experiment the test system is T1, PFTK1.
T1 construct: gene CDK14

A further experiment deals with T2, PIK4CB.
T2 construct: gene PI4KB

For the next experiment, the system named is T3, PIP5K2C.
T3 construct: gene PIP4K2C
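Also: KINOMEscan kinase panel screen.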

For `Cc1nn2c(=O)cc(N3CCOCC3)nc2n1Cc1cccc(Cl)c1Cl` [GSK2342769], the “%Inh” value with PDPK1 stood at 0%; with PFTAIRE2 it was 0%; in the experiment on PFTK1, 91.7%; in the experiment with PHKG1 it was 7%; in the experiment with PHKG2, 0%; in the experiment with PIK3C2B, 89%. Further, the “%Inh” value was determined as 56% with PIK3C2G; 5% in the experiment with PIK3CA; 89% in the experiment on PIK3CB; 99.6% in the experiment with PIK3CD; 69% with PIK3CG; 0% in the experiment on PIK4CB. Besides, the “%Inh” value with PIKFYVE is recorded as 62%; in the experiment on PIM1 it was 0%; with PIM2, 0%; in the experiment on PIM3, 0%; in the experiment on PIP5K1A, 0%; in the experiment on PIP5K1C it was 12%. Also, the “%Inh” value with PIP5K2B is given as 5%; in the experiment with PIP5K2C, 1%.

Regarding `CCC(=O)c1c(-c2ccccc2)c2cc(Cl)ccc2c(=O)n1Cc1ccc(C(=O)O)cc1`, the “%Inh” value in the experiment with PDPK1, with PFTAIRE2, in the experiment on PFTK1, in the experiment on PHKG1, in the experiment with PHKG2 and with PIK3C2B was 0% each time. The “%Inh” value in the experiment on PIK3C2G came out at 0%; in the experiment on PIK3CA it was 0%; with PIK3CB, 3%; with PIK3CD, 0%; with PIK3CG, 0%; with PIK4CB, 0%. For the same molecule, the “%Inh” value is given as 0% in the experiment with PIKFYVE; 0% in the experiment with PIM1; 0% in the experiment on PIM2; 0% in the experiment on PIM3; 18% in the experiment with PIP5K1A; 15% in the experiment on PIP5K1C. Besides, the figures for the “%Inh” value in the experiment on PIP5K2B and in the experiment on PIP5K2C were 0% and 16%, respectively.

Consider `CCn1c(-c2nonc2N)nc2ccccc21` [SB-693162/GW549034], for which the “%Inh” value is on record as 0% in the experiment on PDPK1; 0% in the experiment on PFTAIRE2; 17% in the experiment on PFTK1; 21% in the experiment on PHKG1; 16% in the experiment with PHKG2; 0% in the experiment with PIK3C2B. In addition, the “%Inh” value with PIK3C2G is on record as 0%; in the experiment on PIK3CA, 0%; in the experiment with PIK3CB it was 62%; with PIK3CD, 0%; in the experiment on PIK3CG, 0%; with PIK4CB, 29%. Further, the “%Inh” value with PIKFYVE worked out at 0%; in the experiment with PIM1, 0%; in the experiment with PIM2 it was 0%; in the experiment with PIM3, 8%; in the experiment with PIP5K1A, 23%; in the experiment with PIP5K1C, 8%. For the same molecule, the “%Inh” value in the experiment on PIP5K2B and in the experiment on PIP5K2C was 0% throughout.

With `FC(F)(F)c1ccc(-c2ncn(CCCN3CCOCC3)c2-c2ccncc2)cc1` [SB-217780], the “%Inh” value with PDPK1 came out at 0%; with PFTAIRE2 it was 40%; with PFTK1 it was 0%; in the experiment on PHKG1, 1%; in the experiment with PHKG2 it was 4%; in the experiment with PIK3C2B, 0%. Further, the “%Inh” value in the experiment on PIK3C2G is reported as 0%; with PIK3CA, 0%; in the experiment with PIK3CB, 4%; in the experiment with PIK3CD, 0%; in the experiment on PIK3CG, 34%; in the experiment with PIK4CB, 0%. Moreover, the “%Inh” value in the experiment with PIKFYVE was 0%; in the experiment on PIM1 it was 15%; in the experiment with PIM2 it was 0%; with PIM3 it was 13%; in the experiment on PIP5K1A it was 0%; with PIP5K1C, 36%. Moreover, the “%Inh” value in the experiment with PIP5K2B is reported as 0%; with PIP5K2C, 27%.

As to `Nc1ncnc2c1ncn2-c1ccc(Cl)cc1` [AH2635], the “%Inh” value with PDPK1 turned out to be 0%; with PFTAIRE2, 0%; with PFTK1, 17%; in the experiment on PHKG1 it was 0%; with PHKG2, 0%; in the experiment on PIK3C2B it was 0%. Besides, the “%Inh” value was determined as 0% with PIK3C2G; 0% in the experiment with PIK3CA; 0% in the experiment with PIK3CB; 0% in the experiment on PIK3CD; 47% in the experiment on PIK3CG; 0% with PIK4CB. Further, the “%Inh” value is 0% in the experiment with PIKFYVE; 0% in the experiment with PIM1; 0% in the experiment with PIM2; 0% in the experiment on PIM3; 17% in the experiment on PIP5K1A; 57% with PIP5K1C. For the same molecule, the “%Inh” value is recorded as 10% in the experiment with PIP5K2B and 23% in the experiment on PIP5K2C.

`COc1cc2ncn(-c3cc(OCCCc4ccccc4)c(C(N)=O)s3)c2cc1OC` [GSK205189]: the “%Inh” value came to 11% in the experiment on PDPK1; 8% in the experiment on PFTAIRE2; 34% in the experiment with PFTK1; 2% in the experiment on PHKG1; 20% in the experiment with PHKG2; 8% in the experiment on PIK3C2B. Further, the “%Inh” value in the experiment on PIK3C2G, in the experiment with PIK3CA, in the experiment on PIK3CB, in the experiment with PIK3CD, in the experiment with PIK3CG and in the experiment on PIK4CB was 0% throughout. In addition, the “%Inh” value in the experiment on PIKFYVE was determined as 0%; in the experiment on PIM1 it was 0%; in the experiment on PIM2, 0%; in the experiment with PIM3, 0%; with PIP5K1A it was 0%; in the experiment on PIP5K1C, 69%. For the same molecule, the figures for the “%Inh” value in the experiment on PIP5K2B and with PIP5K2C were 0% and 9%, respectively.

As to `Cc1c(Cn2c(C)nn3c(=O)cc(N4CCO[C@H](C)C4)nc23)cccc1C(F)(F)F` [GSK2373690], the “%Inh” value in the experiment with PDPK1 amounted to 0%; with PFTAIRE2 it was 10%; in the experiment on PFTK1 it was 11%; in the experiment with PHKG1 it was 3%; in the experiment with PHKG2, 0%; in the experiment on PIK3C2B, 0%. Further, the “%Inh” value in the experiment on PIK3C2G is listed as 0%; in the experiment with PIK3CA it was 0%; in the experiment on PIK3CB, 96.7%; in the experiment on PIK3CD, 65%; in the experiment on PIK3CG it was 21%; with PIK4CB it was 0%. Besides, the “%Inh” value with PIKFYVE came out at 0%; in the experiment on PIM1, 0%; in the experiment with PIM2, 0%; in the experiment on PIM3, 0%; with PIP5K1A, 0%; in the experiment on PIP5K1C, 13%. For the same molecule, the “%Inh” value with PIP5K2B is reported as 12%; with PIP5K2C, 9%.

As for `Nc1n[nH]c2ncc(-c3ccccc3)cc12` [SB-517081], the “%Inh” value in the experiment with PDPK1 is given as 0%; in the experiment with PFTAIRE2, 7%; in the experiment with PFTK1 it was 10%; in the experiment with PHKG1, 0%; with PHKG2 it was 0%; in the experiment on PIK3C2B, 3%. Besides, the “%Inh” value in the experiment with PIK3C2G, in the experiment on PIK3CA, in the experiment with PIK3CB, with PIK3CD, in the experiment with PIK3CG and with PIK4CB was 0% each time. Besides, the “%Inh” value in the experiment on PIKFYVE is reported as 0%; in the experiment with PIM1, 12%; in the experiment on PIM2, 0%; in the experiment on PIM3, 0%; in the experiment on PIP5K1A, 0%; in the experiment on PIP5K1C, 38%. Moreover, the “%Inh” value worked out at 9% with PIP5K2B and 23% with PIP5K2C.

In the case of `O=c1cc(N2CCOCC2)nc2n(Cc3ccc(F)c(Cl)c3)ccn12` [GSK2297099], the “%Inh” value is on record as 0% in the experiment on PDPK1; 62% in the experiment with PFTAIRE2; 14% with PFTK1; 0% in the experiment with PHKG1; 0% in the experiment with PHKG2; 31% in the experiment with PIK3C2B. Further, the “%Inh” value turned out to be 0% in the experiment with PIK3C2G; 11% with PIK3CA; 96.2% in the experiment on PIK3CB; 75% in the experiment on PIK3CD; 23% in the experiment on PIK3CG; 20% in the experiment with PIK4CB. The “%Inh” value turned out to be 0% in the experiment with PIKFYVE; 11% in the experiment on PIM1; 0% with PIM2; 19% in the experiment on PIM3; 0% in the experiment on PIP5K1A; 0% in the experiment on PIP5K1C. Besides, the “%Inh” value with PIP5K2B and in the experiment on PIP5K2C was 0% throughout.

`CCC(=O)c1c(-c2ccccc2)c2cc(Cl)ccc2c(=O)n1Cc1cc(S(C)(=O)=O)n(CC(N)=O)n1`: the “%Inh” value with PDPK1 is recorded as 31%; with PFTAIRE2, 0%; in the experiment with PFTK1 it was 11%; with PHKG1, 0%; in the experiment with PHKG2, 0%; in the experiment with PIK3C2B it was 0%. Further, the “%Inh” value with PIK3C2G, with PIK3CA, with PIK3CB, in the experiment with PIK3CD, in the experiment with PIK3CG and in the experiment on PIK4CB was 0% in each case. In addition, the “%Inh” value amounted to 17% in the experiment on PIKFYVE; 18% in the experiment on PIM1; 2% in the experiment on PIM2; 9% in the experiment on PIM3; 0% in the experiment with PIP5K1A; 33% in the experiment on PIP5K1C. The “%Inh” value in the experiment on PIP5K2B worked out at 8%; in the experiment with PIP5K2C, 19%.
